Data on 9 compounds can be found in publication PMC11062922 (Nature Chemical Biology, 2023).

Holding throughout (design): species or system human, MV4-11 + K-562 + COLO205 + SK-N-BE2 + OVCAR-8
Test [1] concerns CDK7. The following applies: read-out: apparent Kd, n = 1.
Test [2] deals with ERCC2. The conditions noted are these: read-out: apparent Kd, n = 1.
Test [3] relates to FER. The conditions noted are these: read-out: apparent Kd; compound concentrations:100 nM and 1000 nM (sheet 'Samples'); n = 1.
The subject of test [4] is MARK4. The conditions noted are these: read-out: apparent Kd, n = 1.
Test [5] relates to PIP4K2C. The conditions noted are these: read-out: apparent Kd, n = 1.
Test [6] concerns PLK4. The following applies: read-out: apparent Kd; compound concentrations:100 nM and 1000 nM (sheet 'Samples'); n = 1.
Test [7] concerns PRKAA1. The following applies: read-out: apparent Kd, n = 1.
The subject of test [8] is PRKCQ. The following applies: read-out: apparent Kd, n = 1.
For test [9], the system named is PTK2B. The conditions noted are these: read-out: apparent Kd, n = 1.
In test [10] the test system is PTK2. The conditions noted are these: read-out: apparent Kd; compound concentrations:100 nM and 1000 nM (sheet 'Samples'); n = 1.
The subject of test [11] is RPS6KA6. The following applies: read-out: apparent Kd, n = 1.
In test [12] the test system is STK10. The following applies: read-out: apparent Kd; compound concentrations:100 nM and 1000 nM (sheet 'Samples'); n = 1.
Test [13] deals with PRKD2. The conditions noted are these: read-out: apparent Kd, n = 1.
Test [14] concerns PRKD3. The conditions noted are these: read-out: apparent Kd, n = 1.
The subject of test [15] is DYRK1A. The conditions noted are these: read-out: apparent Kd, compound concentrations: 100 nM and 1000 nM (sheet 'Samples'), n = 1.
Test [16] deals with FLT3. The conditions noted are these: read-out: apparent Kd, n = 1.
The test system of test [17] is CDKL5. The following applies: read-out: apparent Kd, compound concentrations: 100 nM and 1000 nM (sheet 'Samples'), n = 1.
Test [18] relates to LATS1. The following applies: read-out: apparent Kd, n = 1.
Test [19] has as its system MYLK3. The conditions noted are these: read-out: apparent Kd, n = 1.
In test [20] the test system is PRKCD. The conditions noted are these: read-out: apparent Kd, n = 1.
Setting [21] is: compound concentrations:100 nM and 1000 nM (sheet 'Samples').

SMILES strings stand for the structures. Where two headings read alike, the source gives them in different places.

Regarding `CS(=O)(=O)CCn1c(=O)c(Oc2ccc(F)cc2F)cc2cnc(NC3CCOCC3)nc21` [RO5027956-000], the potency estimated from few doses in test [1] (setting [21]) was 349 nM; in [2] (setting [21]), 317 nM; in [3], 431 nM; in [4] (setting [21]), 1950 nM; in test [5] (setting [21]) it was 462 nM; in test [6], 568 nM. Besides, the potency estimated from few doses in test [7] (setting [21]) is 1210 nM; in test [8] (setting [21]), 998 nM; in [9] (setting [21]) it was 417 nM; in [10], 814 nM; in test [11] (setting [21]) it was 506 nM; in [12] it was 2320 nM.

Regarding `CN(C)CC(O)COc1ccc(Nc2nccc(-c3cnn4nc(N5CCOCC5)ccc34)n2)cc1` (stereo not drawn) [GW767488X], the potency estimated from few doses in test [5] (setting [21]) was 1440 nM; in test [13] (setting [21]), 28.7 nM; in test [14] (setting [21]), 44.8 nM.

On to `O=C1N=C(NCCCc2ccccc2)S/C1=C\c1ccc2ncccc2c1` [RO4493941-000], for which the potency estimated from few doses in test [15] (CATDS: 6.8092992761352805E-2) is 1090 nM; in test [16] (compound concentrations: 100 nM and 1000 nM (sheet 'Samples'), CATDS: 7.0899563785954994E-2) it was 945 nM.

`COc1cc[nH]c1/C=C1\C(=O)Nc2ccc(F)c(C#CC3(O)CCNCC3)c21.Cl` [RO0282986-001]: the potency estimated from few doses was 1020 nM in test [1] (compound concentrations: 100 nM and 1000 nM (sheet 'Samples'), CATDS: 1.0726954600141701E-2); 2.99 nM in [17] (CATDS: 0.34989836845243499); 1210 nM in test [2] (compound concentrations: 100 nM and 1000 nM (sheet 'Samples'), CATDS: 1.0235233347988201E-2); 43.6 nM in test [16] (compound concentrations: 100 nM and 1000 nM (sheet 'Samples'), CATDS: 4.9574860121956603E-2); 68.4 nM in [18] (compound concentrations: 100 nM and 1000 nM (sheet 'Samples'), CATDS: 3.7276023026690398E-2); 429 nM in test [4] (compound concentrations: 100 nM and 1000 nM (sheet 'Samples'), CATDS: 1.45077611109678E-2). For the same compound, the potency estimated from few doses in test [19] (compound concentrations: 100 nM and 1000 nM (sheet 'Samples'), CATDS: 1.54633184822493E-2) is 368 nM; in test [7] (compound concentrations: 100 nM and 1000 nM (sheet 'Samples'), CATDS: 1.18517634082691E-2) it was 741 nM; in test [20] (compound concentrations: 100 nM and 1000 nM (sheet 'Samples'), CATDS: 1.2203659987841E-2), 680 nM; in test [13] (compound concentrations: 100 nM and 1000 nM (sheet 'Samples'), CATDS: 2.5801010504162801E-2), 129 nM; in test [14] (compound concentrations: 100 nM and 1000 nM (sheet 'Samples'), CATDS: 3.6312689079161402E-2) it was 71.4 nM; in [11] (compound concentrations: 100 nM and 1000 nM (sheet 'Samples'), CATDS: 1.2829138267775601E-2) it was 590 nM.

Take `O=C(O)C(F)(F)F.O=c1[nH]ccc2nc(N[C@@H]3CCNC3)nc(Nc3cc(Cl)cc(Cl)c3)c12` [GSK2188764A]: the potency estimated from few doses in test [4] (setting [21]) is 122 nM; in [19] (setting [21]), 184 nM; in test [7] (setting [21]), 799 nM; in test [20] (setting [21]) it was 222 nM; in test [8] (setting [21]), 2080 nM; in test [13] (setting [21]), 1300 nM. For the same compound, the potency estimated from few doses in test [14] (setting [21]) is 1470 nM; in test [9] (setting [21]) it was 46.7 nM; in [11] (setting [21]) it was 618 nM; in [12], 992 nM.

Consider `CC(C)Oc1ccc2c(-c3ccnc(Nc4ccc(N5CCN(C)CC5)cc4)n3)cnn2n1` [GW696155X], for which the potency estimated from few doses in [16] (setting [21]) was 479 nM; in test [18] (setting [21]), 1500 nM; in test [4] (setting [21]), 1800 nM; in [6], 506 nM; in test [13] (setting [21]) it was 482 nM; in test [14] (setting [21]), 1110 nM.

Turning to `CC(C)Nc1cc(-c2ccc3c(N)n[nH]c3c2)nc(N)n1` [GSK2221681A], in test [19] (setting [21]), the potency estimated from few doses is 1410 nM.

For the compound `CNCC#Cc1c(F)ccc2c1/C(=C/c1[nH]ccc1OC)C(=O)N2.Cl` [RO0281601-001], the potency estimated from few doses in test [17] (CATDS: 0.30453752260001898) is 9.43 nM; in test [16] (compound concentrations: 100 nM and 1000 nM (sheet 'Samples'), CATDS: 6.9218069305552701E-2), 105 nM; in [18] (compound concentrations: 100 nM and 1000 nM (sheet 'Samples'), CATDS: 3.7561417632614502E-2) it was 394 nM; in test [4] (compound concentrations: 100 nM and 1000 nM (sheet 'Samples'), CATDS: 2.40121909495257E-2) it was 1380 nM; in [19] (compound concentrations: 100 nM and 1000 nM (sheet 'Samples'), CATDS: 6.4458343159200099E-2), 121 nM.

For `Cl.Cl.NCC(NC(=O)c1cc(-c2ccnc3[nH]ccc23)cs1)c1ccccc1.NCC(NC(=O)c1cc(-c2ccnc3[nH]ccc23)cs1)c1ccccc1` (stereo not drawn) [GSK1229959A], the potency estimated from few doses is 349 nM in [1] (compound concentrations: 100 nM and 1000 nM (sheet 'Samples'), CATDS: 2.3944449367716902E-2); 33.2 nM in test [17] (CATDS: 5.0422739373742101E-2); 1200 nM in [15] (CATDS: 1.8409243102770301E-2); 649 nM in test [2] (compound concentrations: 100 nM and 1000 nM (sheet 'Samples'), CATDS: 2.07815599628208E-2); 382 nM in test [19] (compound concentrations: 100 nM and 1000 nM (sheet 'Samples'), CATDS: 2.3428006567825201E-2); 2230 nM in test [5] (compound concentrations: 100 nM and 1000 nM (sheet 'Samples'), CATDS: 1.6714878320236801E-2). Further, the potency estimated from few doses in test [20] (compound concentrations: 100 nM and 1000 nM (sheet 'Samples'), CATDS: 2.3457230282112398E-2) was 380 nM; in test [8] (compound concentrations: 100 nM and 1000 nM (sheet 'Samples'), CATDS: 1.8945184174552199E-2), 1030 nM; in test [9] (compound concentrations: 100 nM and 1000 nM (sheet 'Samples'), CATDS: 1.9759894186564299E-2) it was 828 nM.
